Assay outcomes deposited in PubChem BioAssay by National Center for Advancing Translational Sciences (NCATS).
A488 fluor: A488 region autofluorescence | compound autofluorescence, A488 spectral region, dye equivalency; Compound Type: qHTS ECL - MLSMR | max dye equivalency, M | actives 0.1% (n = 59,000)
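Compounds pin-transferred into 100 mM Tris buffer, pH 8.0, incubated 15 min at room temperature, then imaged with 480 nm excitation/540 nm emission filters. Fluorescence converted to Alexa 488 dye-equivalent concentration via an on-plate six-point A488 standard curve.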
Rhodamine fluor: compound autofluorescence in rhodamine spectral region. actives 0.05% (n = 59,000). Rhodamine-region fluorescence, 547/598 nm, Tris buffer; active compounds read high. max dye-equivalent concentration, M. AID 594; in the data active means max dye-equivalent concentration above about 11 nM; inconclusive means between about 1.1 nM and that limit
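Intensities are converted to rhodamine-equivalent concentration using a six-point rhodamine standard on each plate. Compounds sit 15 min at room temperature in 100 mM Tris buffer, pH 8.0; read uses the 547/598 nm excitation/emission pair.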
Fluorescein fluor: compound autofluorescence in fluorescein spectral region | AID 593 | max fluorescein-equivalent concentration, M | Compound autofluorescence, 480/540 nm, fluorescein-equivalent; active compounds read high | actives 0.91% (n = 59,000); in the data active means max fluorescein-equivalent concentration above about 10 nM; inconclusive means between about 1.1 nM and that limit
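Compounds (23 nL) in 100 mM Tris pH 8.0, 15 min at room temperature, then fluorescence read at 480 nm excitation/540 nm emission. Signal converted to fluorescein-equivalent concentration from an on-plate fluorescein standard curve.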
Texas Red fluor: compound fluoresces in the Texas Red spectral region; AID 587; max dye-equivalent concentration, M; actives 0.06% (n = 59,000); Compound fluorescence, Texas Red channel, 547/618 nm; active compounds read high; in the data active means max dye-equivalent concentration above about 10 nM; inconclusive means between about 1.1 nM and that limit
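Dye-equivalent concentrations come from scaling compound signal (ex 547, em 618 nm) to six Texas Red standard concentrations run on every plate, after 15 min room-temperature incubation in pH 8.0 Tris (100 mM).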
Resorufin autofl: compounds fluorescent in resorufin spectral region | actives 0.04% (n = 59,000) | Compound fluorescence, resorufin region 547/598 nm, buffer; active compounds read high | max dye-equivalent concentration, M
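Compounds in 100 mM Tris, pH 8.0, incubated 15 min at room temperature, then fluorescence read at 547 nm excitation/598 nm emission. Signal converted to dye-equivalent concentration via an on-plate six-point resorufin standard curve, per compound concentration.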
A647 fluor: compound fluoresces in the A647 spectral region; Compound fluorescence, A647 channel (570/671 nm), Tris buffer; max dye-equivalent concentration, M; 59,000 tested, under 10 active; AID 592
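Tris 100 mM pH 8.0; cpd + A647 stds pin-transferred; 15 min RT; CCD imager, ex 570/em 671. Output = A647-equivalent conc. per cpd conc.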
Numbers stand for hits; - = inactive; ? = inconclusive. Most compounds without a hit are left out; they make up all but 0.96% or so of the library. Unless noted, how the calls were made is not given here.

SMILES	A488 fluor	Rhodamine fluor	Fluorescein fluor	Texas Red fluor	Resorufin autofl	A647 fluor
CCC[C@H]1C[C@H](C(=O)N[C@H]([C@@H]2O[C@H](SC)[C@@H](O)[C@H](O)[C@@H]2O)[C@H](C)O)N(C)C1	-	-	-	-	-	-
C=Cc1c(C)c2cc3[nH]c(cc4nc(cc5nc(cc1[nH]2)C(C)=C5CCC(=O)O)C(CCC(=O)O)=C4C)c(C)c3C=C	-	-	?	1.01e-08M	-	-
O=c1c(-c2ccc(Cl)cc2)[n+]([O-])c2ccccc2n1O	-	-	1.6e-08M	-	-	-
CCn1c(CSc2nnc3ccccn23)nc2cc(C(=O)O)ccc21	-	7.1e-08M	1.35e-08M	1.14e-07M	4.74e-08M	-
CCNC(=O)[C@@H]1O[C@@H](n2cnc3c(NCc4ccccc4)ncnc32)[C@@H](O)[C@H]1O	-	-	-	-	-	-
Nc1ncnc2nc[nH]c12.Nc1ncnc2nc[nH]c12.[Cl][Pt]([Cl])([Cl])[Cl]	-	-	-	-	-	-
NC(=O)c1cc2ccc(O)cc2oc1=Nc1ccccc1	-	-	?	-	-	-
CCN(CC)c1ccc2cc(NC(=O)CCC(=O)O)c(=O)oc2c1	1.23e-08M	-	2.23e-07M	-	-	-
C=CCSC[C@@H]1Nc2cc(Cl)c(S(N)(=O)=O)cc2S(=O)(=O)N1	-	-	-	-	-	-
CN1CCc2c(sc(/N=C/c3ccco3)c2C(N)=O)C1	?	-	2.47e-08M	-	-	-
CCN1C(=O)c2cccc3c(NC(=O)c4ccc5c(c4)OCCO5)ccc1c23	?	-	5.54e-08M	-	-	-
C=CCn1c(=O)/c(=C/c2cc(OC)c(OC)c(OC)c2)s/c1=C(/C#N)c1nc2ccccc2n1C	1.45e-08M	-	2.78e-07M	-	-	-
O=S(=O)(c1ccccc1)N1CCC2(CCN(Cc3nccs3)CC2)CC1	-	-	-	-	-	-
COC(=O)[C@@H]1[C@@H]2C[C@H]3c4[nH]c5ccccc5c4CCN3C[C@@H]2CC[C@@H]1OS(=O)(=O)O	-	-	?	-	-	-
Cc1cccc(-n2c(O)c(C=Nc3c(C)n(C)n(-c4ccccc4)c3=O)c3ccccc3c2=O)n1	?	-	5.7e-08M	-	-	-
COc1ccccc1CN1CC[C@@]2(CCCN(C(=O)c3ccncc3)C2)C1	-	-	-	-	-	-
C=C1CC[C@@H](O)C/C1=C/C=C1\CCC[C@]2(C)[C@@H]1CC[C@H]2[C@@H](C)CCCC(C)C	-	-	-	-	-	-
N#[N+]c1ccc(Nc2ccccc2)cc1	-	-	1.28e-08M	-	-	-
C=CCn1c(=S)[nH]c2nc3c(cc2c1=O)CCCC3	-	-	-	-	-	-
CCCN1CC=C2C(C#N)=C(N)C(C#N)(C#N)C(c3cccc(OC)c3OC)C2C1 (centres undefined)	?	-	5.33e-08M	-	-	-
N#CC(c1nc2ccccc2nc1N1CCCC1)S(=O)(=O)c1cccs1 (centres undefined)	-	-	1.69e-08M	-	-	-
Cn1ccnc1SCC(=O)c1cc2ccccc2o1	-	-	-	-	-	-
CCc1cc2c(=O)c(-c3ccc4c(c3)OCCO4)coc2cc1OC(=O)c1ccco1	-	-	-	-	-	-
Cn1c2ccccc2c(=O)n2c(=O)c3ccccc3cc12	?	-	3.94e-08M	-	-	-
CCOC(=O)c1c(C)[nH]c(C)c1C(=O)Cn1nnc(-c2ccccc2C)n1	-	-	1.01e-08M	-	-	-
SMILES	A488 fluor	Rhodamine fluor	Fluorescein fluor	Texas Red fluor	Resorufin autofl	A647 fluor
CN1/C(=C\P(=O)(N(C)C)N(C)C)C(C)(C)c2ccccc21	-	1.16e-08M	?	4.68e-08M	1.04e-08M	-
CN(C)C=Nc1nonc1-c1ncn[nH]1	-	-	-	-	-	-
Cc1cccn2c(=O)c3cc(C#N)c(=NC(=O)c4ccncc4)n(CCCOC(C)C)c3nc12	-	-	1.71e-08M	?	-	-
COc1ccc(S(=O)(=O)C(C#N)c2nc3ccccc3nc2N2CCCCC2)cc1 (centres undefined)	-	-	?	-	-	-
OCCN(CCO)c1nc(N2CCCCC2)c2nc(N(CCO)CCO)nc(N3CCCCC3)c2n1	2.93e-08M	-	6.68e-07M	-	-	-
CC(=O)[C@]1(O)CC[C@@H]2[C@H]3C[C@@H](C)C4=CC(=O)CC[C@@]4(C)[C@H]3[C@@H](O)C[C@]21C	-	-	-	?	-	-
O=C(O)CCCCCC[C@@H]1C(=O)NC(=O)N1CC[C@@H](O)C1CCCCC1	-	-	-	-	-	-
Cn1c(=O)c2[nH]c(CS(=O)(=O)Cc3nc4c([nH]3)c(=O)n(C)c(=O)n4C)nc2n(C)c1=O	?	-	1.22e-07M	?	-	-
COc1ccc2nc(N3CCCC3)c(C#N)cc2c1	?	-	7.21e-08M	-	-	-
CC1CN(c2nc3ccccc3nc2C(C#N)C(=O)NC2CCCCC2)CC(C)O1 (centres undefined)	1.44e-08M	-	2.93e-07M	-	-	-
CN(C)/C=c1\sc2c(C#N)cc(C(=O)c3ccc(Br)cc3)n2c1=O	4.29e-08M	-	8.11e-07M	-	-	-
COc1cccc(-c2nc(NCCN3CCOCC3)c3ccccc3n2)c1	-	-	-	-	-	-
O=c1c(-c2ccccc2)[n+]([O-])c2ccccc2n1O	-	-	1.73e-08M	-	-	-
CCOC(=O)N1CCN(c2c(NCCCN(CC)Cc3ccccc3)c(=O)c2=O)CC1	-	-	-	?	-	-
CC(=O)OC(C)(C)N=Nc1ccc(Br)cc1	-	-	-	-	-	-
Nc1nc(SCCc2ccccc2)c2[nH]cnc2n1	-	-	?	-	-	-
[O-][n+]1c(CN2CCCCC2)nc2cccc3c2c1-c1ccccc1-3	-	-	1.71e-08M	-	-	-
COc1ccccc1/C=c1\sc2nc(-c3ccncc3)nn2c1=O	-	-	1.49e-08M	-	-	-
Cc1cccn2c(=O)c3cc(C#N)c(=NC(=O)c4ccc5c(c4)OCO5)n(CC(C)C)c3nc12	-	-	-	-	-	-
c1ccc(C(c2ccccc2)N2CC3(CCNCC3)C2)cc1	-	-	-	-	-	-
CCOC(=O)C1=C(C(C)=O)C(c2cccnc2)C(C#N)=C(N)O1 (centres undefined)	-	-	-	?	-	-
Cn1cc(-c2nc3cnc(Oc4cccc(Cl)c4)nc3n(C3CC3)c2=O)c2ccccc21	-	-	-	-	-	-
O=C(c1ccco1)N1CCN(c2nc3ccccc3n3nnnc23)CC1	-	-	1e-08M	?	-	-
O=C(O)CCCC[C@H]1CCSS1	-	-	?	?	-	-
COc1ccc(NC(=O)N2CCCC3(CCN(C(=O)c4ccc(OC)cc4)CC3)C2)cc1	-	-	2.61e-08M	-	-	-
CN(C)C=Nc1c(Br)cc(Br)c2nonc12	?	?	3.91e-08M	?	?	-
CC(C)C1=CC2=CC[C@H]3[C@@](C)(CCC[C@]3(C)C(=O)O)[C@@H]2CC1	-	-	-	-	-	-
O=C1c2ccccc2-c2onc3ccc(NCCCn4ccnc4)c1c23	2.6e-07M	6.2e-07M	4.6e-06M	1.4e-07M	6.5e-07M	-
